Screens as filed in PubChem BioAssay.
697 NFkB inh: lowers PMA/ionomycin-induced NF-kB signal in 697 B cells. 697 B-cell NF-kB luciferase reporter, 16 h. inhibition, % at 4 µM. 330,000 compounds, 0.33% hits. AID 435022; in the data active = inhibition above about 35%
Shn3 inh set2: Schnurri-3 reporter inhibition in Clone20 osteoblasts; inhibition, % at 12.5 µM; 360,000 compounds, 0.52% hits; Clone20 osteoblast Shn3 3'UTR firefly luciferase, 24 h;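 active = mean inhibition of at least 75% with every replicate also reaching 75%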;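 also: 0% = median of neutral control wells and 100% = pilot-screen positive control compound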
Gli-Sufu antag: Gli-Sufu pathway antagonism. AID 588413. inhibition, % at 5 µM. 340,000 compounds, 0.74% hits. Sufu-KO-LIGHT fibroblasts, Gli luciferase reporter luminescence;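 active = inhibition above about 55%, limit read from the data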;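 also: 0% = DMSO-treated cells and 100% = wells with medium but no cells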
Jurkat NFkB inh: inhibitors of the PMA/ionomycin-induced NF-kB reporter in Jurkat cells | PMA/ionomycin-induced NF-kB luciferase reporter, luminescence | inhibition, % at 4 µM | 330,000 compounds, 0.53% hits; in the data active = inhibition above about 50%
Mdm2 MdmX PPI: human Mdm2/MdmX binding inhibition; 330,000 compounds, 3% hits; O15151+Q00987; AID 485346; SaOS-2 split-luciferase Mdm2/MdmX complementation, luminescence; inhibition, % at 8 µM;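 active = inhibition of at least 50% at 8 µM in the primary screen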
Mdm2 MdmX conf: human Mdm2/MdmX binding inhibition, confirmed; shares compounds with Mdm2 MdmX PPI; AID 489028; inhibition, % at 8 µM; luminescent assay; 10,000 compounds, 55% hits; in the data active = inhibition above about 40%
FLuc counter: counter-screen for Mdm2/MdmX inhibitors: full-length luciferase. shares compounds with Mdm2 MdmX PPI. SaOS-2 full-length luciferase counterscreen, luminescence. inhibition, % at 8 µM. 6,200 compounds, 77% hits. AID 504607;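 active = mean inhibition at 8 µM reaching about 37%, which flags the compound as non-specific, limit read from the data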;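 also: p53-null SaOS-2 cells with luciferase driven by a doxycycline-inducible promoter; compound on cells about two nights before reading with doxycycline added after day one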
* marks the source's active call; other numbers are inactive results. Shown are actives, neighbours in structure and some others; about 3.8% of the full set was active somewhere.

What do the screens show for `O=C(COC(=O)c1ccc[n+]([O-])c1)Nc1ccc([N+](=O)[O-])cc1Cl`?
697 NFkB inh: 16; Shn3 inh set2: 1; Gli-Sufu antag: -8; Jurkat NFkB inh: -4; Mdm2 MdmX PPI: 21

What do the screens show for `CC(C)C[C@H]1CN=C(Nc2ccccc2)N1CC1CCCC1`?
697 NFkB inh: 13; Shn3 inh set2: 2; Gli-Sufu antag: 15; Jurkat NFkB inh: 9; Mdm2 MdmX PPI: 13

How did O=C(c1ccccc1)c1nc[nH]c1C(=O)Nc1ccccc1 do in these assays?
697 NFkB inh: -6; Shn3 inh set2: 7; Gli-Sufu antag: 3; Jurkat NFkB inh: -4; Mdm2 MdmX PPI: 50*; Mdm2 MdmX conf: 30; FLuc counter: 65*

What do the screens show for `CCOC(=O)c1cccc(NC(=O)CC2Oc3ccccc3NC2=O)c1` (stereo not given)?
697 NFkB inh: 9; Shn3 inh set2: 11; Gli-Sufu antag: -6; Jurkat NFkB inh: -6; Mdm2 MdmX PPI: 4

Results for CN(C)S(=O)(=O)c1cccc(NC(=O)c2cc(-c3cccs3)nn2-c2cccc(Cl)c2)c1 ?
697 NFkB inh: 6; Shn3 inh set2: 6; Gli-Sufu antag: 1; Jurkat NFkB inh: 27; Mdm2 MdmX PPI: 50*; Mdm2 MdmX conf: 58*; FLuc counter: 65*

Results for C=CCc1cccc(/C=N/NC(=O)CNc2cccc3ccccc23)c1O ?
697 NFkB inh: 7; Shn3 inh set2: 6; Gli-Sufu antag: -3; Jurkat NFkB inh: -2; Mdm2 MdmX PPI: 71*; Mdm2 MdmX conf: 66*; FLuc counter: 39*

Results for CCOC(=O)c1cnc(-c2ccccc2O)nc1Cl ?
697 NFkB inh: -10; Shn3 inh set2: -18; Gli-Sufu antag: -16; Jurkat NFkB inh: -9; Mdm2 MdmX PPI: 9

How did CC(=O)NC(c1ccc(Cl)cc1Cl)c1ccc2cccnc2c1O (stereo not given) do in these assays?
697 NFkB inh: -23; Shn3 inh set2: 89*; Gli-Sufu antag: 87*; Jurkat NFkB inh: 46; Mdm2 MdmX PPI: 68*; Mdm2 MdmX conf: 87*; FLuc counter: 54*

How did Cc1ccc(C(NC(=O)NC(C)c2ccccc2)C(Cl)(Cl)Cl)cc1F (stereo not given) do in these assays?
697 NFkB inh: 24; Shn3 inh set2: 47; Gli-Sufu antag: 2; Jurkat NFkB inh: 11; Mdm2 MdmX PPI: 55*; Mdm2 MdmX conf: 58*; FLuc counter: 40*

How did COc1cc(/C=N/n2c(COc3ccccc3)n[nH]c2=S)cc(Br)c1O do in these assays?
697 NFkB inh: 6; Shn3 inh set2: 2; Gli-Sufu antag: 8; Jurkat NFkB inh: 2; Mdm2 MdmX PPI: 9

What do the screens show for `Cc1cc(C)c2nc(NNC(=O)c3ccc(S(=O)(=O)N4CCc5ccccc5C4)cc3)sc2c1`?
697 NFkB inh: -19; Shn3 inh set2: 93*; Gli-Sufu antag: 2; Jurkat NFkB inh: 8; Mdm2 MdmX PPI: 82*; Mdm2 MdmX conf: 86*; FLuc counter: 38*

How did CC(=O)N1c2ccc(S(=O)(=O)N3CCC(C(=O)N4CCN(c5ccccc5F)CC4)CC3)cc2CC1C (stereo not given) do in these assays?
697 NFkB inh: -14; Shn3 inh set2: inconclusive; Gli-Sufu antag: 43; Jurkat NFkB inh: -4; Mdm2 MdmX PPI: 13

Results for CC(C)(C)C1CCC2(CC1)C(C#N)=C(SCC(=O)Nc1ccccc1)NC(=O)C2C#N (stereo not given) ?
697 NFkB inh: 7; Shn3 inh set2: 19; Gli-Sufu antag: 16; Jurkat NFkB inh: 7; Mdm2 MdmX PPI: 92*; Mdm2 MdmX conf: 75*; FLuc counter: 59*

How did Oc1ccccc1-c1cc(C(F)(F)C(F)F)nc(-c2ccccc2)n1 do in these assays?
697 NFkB inh: 16; Shn3 inh set2: -13; Gli-Sufu antag: 0; Jurkat NFkB inh: 15; Mdm2 MdmX PPI: 11

What do the screens show for `CCC(C)NC(=S)Nc1ccc2nc(N3CCOCC3)cc(C)c2c1` (stereo not given)?
697 NFkB inh: -47; Shn3 inh set2: 4; Gli-Sufu antag: 7; Jurkat NFkB inh: -41; Mdm2 MdmX PPI: 3

What do the screens show for `CCOC(=O)c1[nH]c2ccc(Cl)cc2c1NC(=O)/C=C/c1ccc2c(c1)OCO2`?
697 NFkB inh: -12; Shn3 inh set2: 29; Gli-Sufu antag: 29; Jurkat NFkB inh: 15; Mdm2 MdmX PPI: 56*; Mdm2 MdmX conf: 45*; FLuc counter: 94*
